Here are results for 8 compounds from PubChem BioAssay (NCATS).

Inconclusive results are not listed. The source made the active and inactive calls. Calls come from the whole dose curve; as a rule, active = well fitted curve in the direction sought with a large enough effect; inconclusive = small, poorly fitted or top-dose-only effect, or another doubt; inactive = no such curve, though single readings can be large; an effect the other way counts as inactive or inconclusive.

Test [1] is described as follows: Quantitative High-Throughput drug screen in 47 multiple myeloma cell lines against the NCATS MIPE library collection: FR4_PLB cell viability assay (AID 1918924; note: nearly all actives have a fitted effect of over 35% in size; note: potency is the fitted concentration of half-maximal effect). Put shortly: (§1)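 Relative luminescence from CellTiter-Glo served as the viability signal, referenced to DMSO-treated (100%) and cell-free medium (0%) controls. Treatment lasted 48 hours at 37C with 500 cells per well.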

Test [2] in a line: Quantitative High-Throughput drug screen in 47 multiple myeloma cell lines against the NCATS MIPE library collection: EJM_DSMZ cell viability assay (AID 1918926; note: nearly all actives have a fitted effect of over 30% in size; note: potency is the fitted concentration of half-maximal effect). Put shortly: (§2)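 Luminescent ATP measurement with CellTiter-Glo gives viability, scaled between DMSO-only wells (100%) and media-only wells (0%). Cells, 500 per well, faced library compounds for 48 hours at 37C.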
Test [3] is described as follows: Quantitative High-Throughput drug screen in 47 multiple myeloma cell lines against the NCATS MIPE library collection: ARP1_JJKsccF8 cell viability assay (AID 1918928; note: nearly all actives have a fitted effect of over 40% in size; note: potency is the fitted concentration of half-maximal effect). Put shortly: (§3)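 Cell viability inhibition in this qHTS is measured via ATP content (CellTiter-Glo) after 48 h drug exposure at 37 °C. Wells hold 500 cells; DMSO-treated wells define 100% and medium-only wells 0%.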

Test [4] can be described thus: Quantitative High-Throughput drug screen in 47 multiple myeloma cell lines against the NCATS MIPE library collection: ARD_JJKsccE7 cell viability assay (AID 1918929; note: potency is the fitted concentration of half-maximal effect). Put shortly: as §2
Test [5] is described as follows: Quantitative High-Throughput drug screen in 47 multiple myeloma cell lines against the NCATS MIPE library collection: Karpas620_DSMZ cell viability assay (AID 1918959). Note: nearly all actives have a fitted effect of over 30% in size. Note: potency is the fitted concentration of half-maximal effect. Summed up:
as §1

Test [6] in a line: Quantitative High-Throughput drug screen in 47 multiple myeloma cell lines against the NCATS MIPE library collection: KMM1_JCRB cell viability assay (AID 1918960). Note: nearly all actives have a fitted effect of over 30% in size. Note: potency is the fitted concentration of half-maximal effect. Put shortly: as §3
The nature of test [7]: Quantitative High-Throughput drug screen in 47 multiple myeloma cell lines against the NCATS MIPE library collection: JIM3_ECACC cell viability assay (AID 1918963; note: nearly all actives have a fitted effect of over 35% in size; note: potency is the fitted concentration of half-maximal effect). Summed up: as §1
Test [8] in a line: Quantitative High-Throughput drug screen in 47 multiple myeloma cell lines against the NCATS MIPE library collection: H1112_PLB cell viability assay (AID 1918967; note: nearly all actives have a fitted effect of over 30% in size; note: potency is the fitted concentration of half-maximal effect). Put shortly:
as §2

A short description of test [9]: Quantitative High-Throughput drug screen in 47 multiple myeloma cell lines against the NCATS MIPE library collection: Karpas25_ECACC cell viability assay (AID 1918968; note: nearly all actives have a fitted effect of over 35% in size; note: potency is the fitted concentration of half-maximal effect). Put shortly: as §2
The nature of test [10]: Quantitative High-Throughput drug screen in 47 multiple myeloma cell lines against the NCATS MIPE library collection: KMS27_JCRB cell viability assay (AID 1918970). Note: nearly all actives have a fitted effect of over 30% in size. Note: potency is the fitted concentration of half-maximal effect. Put shortly: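 KMS27_JCRB myeloma cells, 500 per well, exposed 48 h at 37 C, 5% CO2 to MIPE 4.0 compounds. Viability from ATP by CellTiter-Glo luminescence, normalized to DMSO (100%) and medium-only (0%) wells.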

Test [11] is described as follows: Quantitative High-Throughput drug screen in 47 multiple myeloma cell lines against the NCATS MIPE library collection: KMS12BM_JCRB cell viability assay (AID 1918971). Note: nearly all actives have a fitted effect of over 35% in size. Note: potency is the fitted concentration of half-maximal effect. Put shortly: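 We plated 500 myeloma cells per well, pinned in MIPE 4.0 compounds, and incubated for 48 hours at 37C. ATP was then quantified with CellTiter-Glo, with DMSO and media-only wells defining 100% and 0%.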

The nature of test [12]: Quantitative High-Throughput drug screen in 47 multiple myeloma cell lines against the NCATS MIPE library collection: AMO1_DSMZ cell viability assay (AID 1918927; note: nearly all actives have a fitted effect of over 30% in size; note: potency is the fitted concentration of half-maximal effect). Put shortly:
as §2

Test [13] in a line: Quantitative High-Throughput drug screen in 47 multiple myeloma cell lines against the NCATS MIPE library collection: JIM1_ECACC cell viability assay (AID 1918964; note: potency is the fitted concentration of half-maximal effect). Put shortly: as §2
Test [14] is described as follows: Quantitative High-Throughput drug screen in 47 multiple myeloma cell lines against the NCATS MIPE library collection: INA6_PLB cell viability assay (AID 1918965; note: nearly all actives have a fitted effect of over 55% in size; note: potency is the fitted concentration of half-maximal effect). Summed up:
as §1

A short description of test [15]: Quantitative High-Throughput drug screen in 47 multiple myeloma cell lines against the NCATS MIPE library collection: JJN3_DSMZ cell viability assay (AID 1918966; note: potency is the fitted concentration of half-maximal effect; nearly all actives have a fitted effect of over 50% in size). Put shortly: as §2
Test [16] in a line: Quantitative High-Throughput drug screen in 47 multiple myeloma cell lines against the NCATS MIPE library collection: Delta47_JCRB cell viability assay (AID 1918925; note: nearly all actives have a fitted effect of over 45% in size; note: potency is the fitted concentration of half-maximal effect). Put shortly:
as §2

The nature of test [17]: Quantitative High-Throughput drug screen in 47 multiple myeloma cell lines against the NCATS MIPE library collection: KHM11_PLB cell viability assay (AID 1918962). Note: nearly all actives have a fitted effect of over 35% in size. Summed up:
as §1

The nature of test [18]: Quantitative High-Throughput drug screen in 47 multiple myeloma cell lines against the NCATS MIPE library collection: Karpas417_ECACC cell viability assay (AID 1918961). Note: potency is the fitted concentration of half-maximal effect. The note with it: Karpas417 myeloma viability, CellTiter-Glo ATP luminescence, 48 h; viability (% of DMSO): at 45.8 µM (top of the series). Summed up:
as §1
On the technique in general: ATP-based viability assays read luminescence as a measure of living cells.

As to `CCCN1CCO[C@@H]2c3cc(O)ccc3OC[C@@H]21`, the Potency result in test [1], in test [2], in test [3], in test [4], in test [5] and in test [6] was “inactive” throughout. In addition, the Potency result in [7], in test [8], in test [9] and in test [10] was “inactive” throughout. In addition, the Potency in test [11] is 14.8 µM (active).

With `C[C@@]12OC(=O)[C@]1([C@@H](O)[C@@H]1C=CCCC1)NC(=O)[C@H]2CCCl`, the Potency in test [1] is 0.0053 µM (active); in test [2], 0.0187 µM (active); in [12], 0.0118 µM (active); in [3], 0.0105 µM (active); in test [4], 0.001 µM (active); in test [5] it was 0.0093 µM (active). The Potency in test [6] is 0.0074 µM (active); in [7], 0.0235 µM (active); in test [13] it was 0.0209 µM (active); in [14] it was 0.001 µM (active); in test [15] it was 0.0332 µM (active); in test [8], 0.0235 µM (active). For the same compound, the results for the Potency in test [9], in [10] and in test [11] were 0.001 µM (active), 0.0187 µM (active) and 0.0235 µM (active), respectively.

Take `COc1ccc(C(=O)c2c(C)n(CCN3CCOCC3)c3cc(I)ccc23)cc1`: the Potency was 16.6 µM (active) in test [16]; 11.8 µM (active) in [12]; 23.5 µM (active) in [3]; 18.7 µM (active) in [4]; 18.7 µM (active) in [5]; 18.7 µM (active) in test [6]. For the same compound, the Potency in test [7] is 13.2 µM (active); in test [13], 11.8 µM (active); in test [14], 8.33 µM (active); in test [8] it was 16.6 µM (active); in [9], 18.7 µM (active); in [10], 13.2 µM (active). In [11], the Potency is 23.5 µM (active). Further, the Potency entry in [17] was “inactive”.

Turning to `COc1ccc2c(c1)CN(C)CC2c1ccc(Cl)c(Cl)c1` (configuration not stated), the Potency is 23.5 µM (active) in test [16]; 18.7 µM (active) in test [2]; 23.5 µM (active) in [12]; 20.9 µM (active) in [3]; 10.5 µM (active) in [4]; 16.6 µM (active) in test [5]. Moreover, the Potency in [6] was 14.8 µM (active); in test [18] it was 14.8 µM (active); in test [13], 7.43 µM (active); in test [14], 23.5 µM (active); in test [9], 0.209 µM (active); in test [10], 16.6 µM (active).

For `C=C[C@@H]1CN2CCC1C[C@H]2[C@H](O)c1ccnc2ccccc12` (some centres not stated), the Potency in [1] is 18.7 µM (active); in [7] it was 14.8 µM (active); in [14] it was 20.9 µM (active); in test [8] it was 13.2 µM (active). In addition, the Potency entry in test [12], in [4] and in [5] was “inactive” throughout.

Take `CC=C(C)C(=O)N[C@@H](c1ccccc1)[C@@H](O)C(=O)O[C@H]1C[C@@]2(O)[C@@H](OC(=O)c3ccccc3)[C@@H]3[C@]4(OC(C)=O)CO[C@@H]4C[C@H](O)[C@@]3(C)C(=O)[C@H](OC(C)=O)C(=C1C)C2(C)C`: the Potency entry in test [1], in [2], in test [3], in test [7], in [14] and in [11] was “inactive” in each case. Also, the results for the Potency in test [4] and in test [10] were 0.001 µM (active) and 0.0012 µM (active), respectively.

`C#CC1(O)CCC2C3CCC4=CC(=O)CCC4(C)C3CCC21C` (configuration not stated): the Potency entry in test [16], in test [2], in [12], in test [3], in test [4] and in test [5] was “inactive” each time. Also, the Potency result in test [6], in test [17], in [14], in test [8], in [9] and in test [10] was “inactive” each time. Further, the Potency in test [11] is 4.18 µM (active).

Take `CC(C)(C)[C@]1(O)C[C@@H]2OC(=O)C[C@@]23C(=O)O[C@@H]2OC(=O)[C@H](O)C213` (some centres not stated): the Potency entry in test [1], in test [2], in test [12], in [3], in test [5] and in [6] was “inactive” in each case. Further, the Potency result in test [7], in [14], in test [8], in test [9] and in test [10] was “inactive” in each case. Also, the Potency in test [13] is 0.0332 µM (active).
